HCMV inh: human cytomegalovirus inhibition; AID 1259415; activity change, negative = inhibition, % at 57.5 µM; actives 4.5% (n = 410,000); HFF cells, HCMV-luciferase reporter, 72 h; stronger effect = lower value; in the data active means activity change below about -60%; inconclusive means no clear call, values can overlap the other calls; inactive means above about -39%
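After 16 h attachment at 37C, HFF cells received test compound and HCMV-luciferase (1 PFU/cell); reporter luminescence read 72 h later, data normalized against buffer-only and known inhibitor Salinomycin.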
Pf growth 48h: P. falciparum growth inhibition at 48 hours (one generation). actives 5.9% (n = 310,000). Potency, µM (titrated, usually from 28.7 µM), hits mostly inhibitors. P. falciparum luciferase growth in erythrocytes, 48 h
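Cell-based growth assay: transgenic P. falciparum expressing firefly luciferase, cultured in red cells within RPMI 1640 containing 0.5% w/v Albumax, 24 mM bicarbonate and gentamycin. A drop in luciferase activity indicates inhibition.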
Shiga toxin inh: Shiga toxin inhibition; Vero cells, Shiga toxin protein synthesis inhibition reporter; inhibition, % at 38.7 µM; actives 9.2% (n = 290,000); AID 2315; in the data active means inhibition mostly above about 28%, no sharp cut-off; inactive means mostly below about 43%
Pf growth 96h: P. falciparum growth inhibition at 96 hours; P. falciparum luciferase reporter growth, 96 h; Potency, µM (highest dose often 28.7 µM), hits mostly inhibitors; actives 6.9% (n = 320,000); AID 504834
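Erythrocytes infected with luciferase-expressing P. falciparum were dispensed at 2% hematocrit and 0.05% parasitemia (final), then incubated with compounds 96 hours at 37 C in 5% CO2. Luminescence after detection reagent addition reported growth.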
CHX counter: counter-screen for Shiga toxin inhibitors: cycloheximide protein synthesis inhibition; cell reporter, cycloheximide protein synthesis inhibition counterscreen; max response, %; actives 12% (n = 300,000); AID 2314; in the data active means max response mostly above about 13%, no sharp cut-off; inactive means mostly below about 14%; further: read at 38.3 µM for the half of the compounds with a filed dose
Large screens that a line does not name were inactive. Only some compounds are listed: those with a hit (about 20% of all), similar ones and a draw of the others. Unless noted, the call rests on the fitted dose curve; in most records, active means well fitted inhibition curve with a large enough effect; inconclusive means small, poorly fitted or top-dose-only effect, or another doubt; inactive means no such curve, though single readings can be large or run the other way.

COc1cc(CNc2ccc3[nH]c(=O)[nH]c3c2)ccc1OCc1cccc(C)c1	HCMV inh -66.1, CHX counter 21.2
CSc1ccccc1OCc1cc(C(=O)NCCN2CCCc3ccccc32)no1	Pf growth 48h inconclusive, CHX counter 33.2
Cn1nnc2c(NCc3ccccc3)ncnc21	none (no result: Pf growth 48h, Shiga toxin inh, Pf growth 96h, CHX counter)
COc1ccc(NC(=O)c2cn(C)c(=O)c3cc(OC)c(OC)cc23)cc1OC	none
N#Cc1ccccc1NC(=S)NC(=O)c1cccs1	Shiga toxin inh 77, CHX counter 31
CC(OC(=O)CNC(=O)c1sc2ccccc2c1Cl)c1ccccc1 (configuration not stated)	none (no result: Shiga toxin inh, CHX counter)
CCOC(=O)c1ccc(NC(=O)CC2NCCNC2=O)cc1 (configuration not stated)	none
CC(=O)N1CCc2c(sc(NC(=O)c3ccc([N+](=O)[O-])o3)c2C#N)C1	HCMV inh -98, Shiga toxin inh 82, Pf growth 96h inconclusive
CC(=O)Nc1ccc(OCC(O)Cn2c3ccccc3c3ccccc32)c(C)c1 (configuration not stated)	HCMV inh -60.7, Pf growth 48h inconclusive, Pf growth 96h 10.4µM
COc1ccc(OC)c(NC(=O)c2cccn2-c2nnc(N3CCCCC3)s2)c1	none (no result: Pf growth 48h, Shiga toxin inh, Pf growth 96h, CHX counter)
CCCN(CCC)c1ncnc2nc[nH]c12	HCMV inh -88, Pf growth 96h inconclusive
CCCNC(=O)C1(CC2CC(c3ccccc3)=NO2)CCN(C(=O)C2CCCC2)CC1 (configuration not stated)	Pf growth 48h 13µM, Pf growth 96h 15µM (no result: Shiga toxin inh, CHX counter)
O=C(Nc1cccc(F)c1)c1ccc2c(c1)N(Cc1ccccc1)C(=O)c1ccccc1S2(=O)=O	HCMV inh -89 (no result: Pf growth 48h, Shiga toxin inh, Pf growth 96h, CHX counter)
S=C1SCN(Cc2ccco2)CN1Cc1ccco1	HCMV inh -99, Pf growth 48h inconclusive, Pf growth 96h 4.7µM
Cn1cc(CN2CCCCC2CO)c(-c2ccc(Oc3ccccc3)cc2)n1 (configuration not stated)	Pf growth 48h inconclusive
COc1ccc(Cn2c(=O)c3cccnc3n(Cc3cccc(F)c3)c2=O)cc1	none (no result: Pf growth 48h, Shiga toxin inh, Pf growth 96h, CHX counter)
O=C(OCC(=O)c1ccc(Cl)s1)c1cnccn1	none (no result: HCMV inh)
CC1(C)Cc2c(sc3[nH]c(=S)n(Cc4ccco4)c(=O)c23)CO1	Pf growth 96h 2.6µM
COc1ccc(N=C(N)SCc2ccccn2)cc1	Shiga toxin inh 46.1, Pf growth 96h inconclusive, CHX counter 31.0
Cc1ccc(Cn2ccc(=O)c(Cc3c(Cl)cccc3Cl)c2C)cc1	Pf growth 48h inconclusive, Pf growth 96h 0.41µM
CCN(Cc1ccncc1)C(=S)Nc1c(C)cccc1C	Pf growth 96h 2.1µM
CC1Cc2ccccc2N1S(=O)(=O)c1cccc(C(=O)NCc2ccccn2)c1 (configuration not stated)	Pf growth 48h inconclusive, Pf growth 96h inconclusive (no result: Shiga toxin inh, CHX counter)
OC(c1ccc(Cl)c(Cl)c1)c1ncc(-c2ccc(C(F)(F)F)cc2)[nH]1 (configuration not stated)	none (no result: Pf growth 48h, Shiga toxin inh, Pf growth 96h, CHX counter)
O=S(=O)(Nc1cc(S(=O)(=O)N2CCOCC2)ccc1NCC1CCCO1)c1ccccc1F (configuration not stated)	none (no result: Shiga toxin inh, CHX counter)
Cc1cccc(C)c1C(O)c1ncc(-c2ccc(Cl)cc2)[nH]1 (configuration not stated)	none (no result: Pf growth 48h, Shiga toxin inh, Pf growth 96h, CHX counter)
CCC(=O)Nc1cc(C(=O)OC(C(=O)c2ccc(C)c(C)c2)c2ccccc2)ccc1C (configuration not stated)	Pf growth 48h 12µM, Pf growth 96h 1.7µM
COc1ccccc1C(=O)NCCc1nc2ccccc2[nH]1	none
Cc1ccc(C)c(NC(=O)CSc2nccn2-c2cccc(C)c2C)c1	none (no result: Pf growth 48h, Shiga toxin inh, Pf growth 96h, CHX counter)
Cc1cc(C)n(CC(O)Cn2c3ccccc3c3ccccc32)n1 (configuration not stated)	Pf growth 48h 10.4µM (no result: Pf growth 96h)
CCCCCOc1ccc(/C=C/c2c([N+](=O)[O-])c(=O)n(C)c(=O)n2C)cc1	HCMV inh -94, Pf growth 48h 12µM, Pf growth 96h inconclusive
Cc1ccc(-n2nc3c(=O)n(C(C)C(=O)NCc4ccccc4Cl)nc(C)c3c2C)cc1 (configuration not stated)	HCMV inh -92, Pf growth 48h inconclusive, Pf growth 96h inconclusive
CC(C)(C)C(=O)Cn1c(=N)n(Cc2ccccc2)c2ccccc21	Pf growth 48h 13µM, Pf growth 96h inconclusive
O=S(=O)(Nc1ccccc1F)c1cccc(NC(=S)NCCN2CCOCC2)c1	none (no result: Pf growth 48h, Shiga toxin inh, Pf growth 96h, CHX counter)
CC(NC(=O)CCc1nnc(-c2ccccc2)o1)c1ccccc1 (configuration not stated)	Shiga toxin inh 124, Pf growth 96h inconclusive, CHX counter 35
CC(Oc1ccc([N+](=O)[O-])cc1)C(=O)NCCCN1CCOCC1 (configuration not stated)	none
CC(=O)N1CCC2(CC1)C(C#N)=C(N)Oc1n[nH]c(CSc3ccc(C)cc3)c12	Pf growth 96h 6.57µM
CCc1ccc(-c2cc(C)no2)cc1S(=O)(=O)NCCCN1CCN(c2ccccc2)CC1	HCMV inh inconclusive, Pf growth 48h 13µM, Pf growth 96h inconclusive
CCOc1ccc(NC(=S)NNC(=S)Nc2cccc(C(F)(F)F)c2)cc1	Pf growth 48h inconclusive, Pf growth 96h 13.1µM
COc1cccc(NC(=O)CSCn2nnc3c(=O)[nH]c(Cc4ccc(F)cc4)nc32)c1	none (no result: Pf growth 48h, Shiga toxin inh, Pf growth 96h, CHX counter)
O=C(NCCN1CCCC1)c1ccc2c(c1)N(Cc1ccccc1)C(=O)c1ccccc1S2(=O)=O	Pf growth 48h 8.3µM
CC(CN1CCCCC1)OC(=O)c1ccc2c(c1)OCCO2 (configuration not stated)	HCMV inh inconclusive, Shiga toxin inh 70, CHX counter 43
Cc1nn(-c2ccccc2)c(OC(=O)C(C)C)c1Sc1ccc(Cl)cc1	none (no result: Pf growth 48h, Shiga toxin inh, Pf growth 96h, CHX counter)
CCCc1c(C(=O)OCC)nnc2c(-c3ccccc3)c(C)nn12	none (no result: Pf growth 48h, Shiga toxin inh, Pf growth 96h, CHX counter)
O=C(Nn1cnc2ccccc2c1=O)C1CCCCC1	Pf growth 96h inconclusive
CCOc1ccc(-c2nonc2NC(=O)COc2ccccc2)cc1	none (no result: Pf growth 48h, Shiga toxin inh, Pf growth 96h, CHX counter)
Nn1c(SCC(=O)N2CCOCC2)nnc1-c1ccccc1Cl	Pf growth 96h inconclusive
CNc1c(NS(=O)(=O)c2ccc(CC(C)C)cc2)c(=O)oc2ccccc12	none
CCOc1ccccc1N(CC(=O)NCC1CCCO1)C(=O)CNS(=O)(=O)c1ccccc1 (configuration not stated)	HCMV inh -68.8, Pf growth 96h 14.7µM
Cc1c(N=NC2=C(O)CC(C)(C)CC2=O)cc2c(c1[N+](=O)[O-])C(C)(C)CC2(C)C	Pf growth 48h inconclusive
CCCN(C(=O)CCc1nc(-c2ccc(OC)cc2)no1)c1ccccc1F	none (no result: Pf growth 48h, Shiga toxin inh, Pf growth 96h, CHX counter)
C[C@@H]1CN([C@H](C)CO)C(=O)CCCn2nncc2CO[C@H]1CN(C)S(=O)(=O)c1ccc(Oc2ccccc2)cc1	none (no result: Pf growth 48h, Shiga toxin inh, Pf growth 96h, CHX counter)
COc1cc(Cl)cc(C2NC(=S)NC(c3ccccc3)=C2C(C)=O)c1OCC(=O)O (configuration not stated)	Pf growth 48h inconclusive, Pf growth 96h inconclusive
COc1ccc(NC(=O)Cn2c3ncccc3c(=O)n2-c2ccc(C)c(C)c2)c(OC)c1	none (no result: Pf growth 48h, Shiga toxin inh, Pf growth 96h, CHX counter)
COCCN(C(=O)c1ccccc1OC)c1nnc(C)s1	none
Oc1ccc2[nH]ccc2c1	none
CC(C)Oc1ccc(CNC(=O)c2ccc3nc(N4CCOCC4)sc3c2)cc1	HCMV inh inconclusive
CCCCn1c(SCC(=O)N2c3ccccc3Sc3ccccc32)nc2c1c(=O)n(C)c(=O)n2C	Pf growth 48h 1.7µM (no result: Pf growth 96h)
Cc1cc(Oc2cccc3c2S(=O)(=O)N([C@H](C)c2ccccc2)C[C@@H](COCc2ccccc2)O3)cc(C)c1C	HCMV inh -93 (no result: Pf growth 48h, Shiga toxin inh, Pf growth 96h, CHX counter)

Compound activity from PubChem BioAssay.
